Results as given in PubChem BioAssay (NCATS).
Records with an inconclusive call do not appear. Active and inactive are the calls of the source. Unless noted, calls follow the shape of the dose curve; as a rule, active = well fitted inhibition curve with a large enough effect; inconclusive = small, poorly fitted or top-dose-only effect; inactive = flat fitted curve, though single readings scatter.

How the values were obtained:
[1] = system: ATS189; test: qHTS profiling for inhibitors of Plasmodium falciparum proliferation (AID 504749); also: nearly all actives have a fitted effect of over 60% in size; also: potency is read from the fitted curve at half-maximal effect;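 as to activity, negative = inhibition: 0% = DMSO vehicle and full inhibition = artemisinin control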; conditions: P. falciparum in erythrocytes, SYBR Green DNA, 72 h; series mostly up to 28.7 µM
Procedure, shortened: (§1)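 In a 72 h erythrocytic culture (37 C, humidified, 5% CO2) at 2.5% hematocrit and 0.3% starting parasitemia, compounds were tested; SYBR Green I in detergent lysis buffer stained parasite DNA overnight.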

[2] = qHTS for identification of novel therapeutic agents for treatment of microphthalmiaassociated transcription factor (MiT) renal cell carcinoma (RCC) (AID 1963991); conditions: CellTiter-Glo, 48 h, stronger effect = lower value
Procedure, shortened: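 Curves over 11 concentrations were fitted to CellTiter-Glo luminescence, scaled between empty wells (0%) and DMSO (100%) viability. Cells were UOK109, UOK124 and UOK145 TFE3-fusion RCC lines at 500/well, exposed 48 hours at 37 C.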

[3] = qHTS profiling for inhibitors of Plasmodium falciparum proliferation (AID 504749); also: potency is read from the fitted curve at half-maximal effect;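 as to activity, negative = inhibition: 0% = DMSO vehicle and full inhibition = artemisinin control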; as to all read-outs here: nearly all actives have a fitted effect of over 60% in size; conditions: P. falciparum in erythrocytes, SYBR Green DNA, 72 h; for activity, negative = inhibition: at 28.7 µM (top of the series)
Procedure, shortened: as §1

[4] = system: 3D7; test: as above; conditions: P. falciparum in erythrocytes, SYBR Green DNA, 72 h; series mostly up to 28.7 µM
Procedure, shortened: as §1

[5] = system: 7G8; test: as above; conditions: P. falciparum in erythrocytes, SYBR Green DNA, 72 h; series mostly up to 28.7 µM
Procedure, shortened: as §1

[6] = system: AA1029; test: as above; conditions: P. falciparum in erythrocytes, SYBR Green DNA, 72 h; series mostly up to 28.7 µM
Procedure, shortened: as §1

[7] = system: AS120; test: as above; conditions: P. falciparum in erythrocytes, SYBR Green DNA, 72 h; series mostly up to 28.7 µM
Procedure, shortened: as §1

[8] = qHTS drug screen for cell cycle checkpoint inhibitors in PARPi-resistant BRCA-mutant ovarian cancer cell lines. (AID 1963452; calls by dose curve); conditions: PEO1/OlaR viability, CellTiter-Glo luminescence, 96 h, stronger effect = lower value
Procedure, shortened: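 PEO1, PEO4 and PEO1/OlaR ovarian cancer cells, 600 per well, exposed 96 h at 37C to a dilution series. Viability read by CellTiter-Glo luminescence, normalized to DMSO and empty wells; activity summarized as Z-AUC.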

[9] = TFE3-RCC UOK109 viability, measured here: UOK109 Z-AUC
[10] = TFE3-RCC viability, measured here: UOK124 Z-AUC
[11] = TFE3-RCC viability, measured here: UOK145 Z-AUC

For `CCC[C@@H]1C[C@@H](C(=O)N[C@@H]([C@H]2O[C@H](SC)[C@H](O)[C@@H](O)[C@H]2O)[C@@H](C)O)N(C)C1`, the Potency [1] was “inactive”.
Work on `C[C@@H](N)C1CCC(C(=O)Nc2ccncc2)CC1` (some centres undefined) yielded a z-score [2, 9] of 1.67, a z-score [2, 10] of 0.534 and a z-score [2, 11] of 0.866.
`NS(=O)(=O)c1cc(C(=O)O)c(NCc2ccco2)cc1Cl` gave a z-score [2, 9] of -0.035, a z-score [2, 10] of -0.245 and a z-score [2, 11] of 0.387.
In the case of `Cc1nc2n(c(=O)c1CCN1CCC(c3noc4cc(F)ccc34)CC1)CCCC2`, the z-score [2, 9] is reported as 0.0752, the z-score [2, 10] is reported as 0.441 and the z-score [2, 11] is reported as 0.372. For the same molecule, the activity, negative = inhibition ([3]; parasite line A) was 8.34% (inactive), the activity, negative = inhibition ([3]; parasite line B) was 15.8% (inactive) and the Potency [4] was “inactive”. For the same molecule, the Potency [5] was 10 µM (active), the Potency [6] was “inactive” and the Potency [7] was “inactive”. For the same molecule, the Potency [1] was “inactive”.
For `O=C(O)c1cccc(-c2noc(-c3ccccc3F)n2)c1`, the activity, negative = inhibition ([3]; parasite line A) was -1.01% (inactive), the activity, negative = inhibition ([3]; parasite line B) was 10.4% (inactive) and the Potency [4] was “inactive”. The Potency [5] was “inactive”, the Potency [6] was “inactive” and the Potency [7] was “inactive”. The Potency [1] was “inactive”.
`CNC[C@@H](O)[C@@H](O)[C@H](O)[C@H](O)CO` gave a z-score [2, 9] of 1.02, a z-score [2, 10] of 0.532 and a z-score [2, 11] of 0.899. For the same molecule, the activity, negative = inhibition ([3]; parasite line A) was 7.09% (inactive), the activity, negative = inhibition ([3]; parasite line B) was 5.8% (inactive) and the Potency [4] was “inactive”. The Potency [5] was “inactive”, the Potency [6] was “inactive” and the Potency [7] was “inactive”. The Potency [1] was “inactive”.
With `CCCCCCCCOc1ccccc1C(=O)Nc1ccc(C(=O)OCC[N+](C)(CC)CC)cc1` the Potency ([3]; parasite line A) was 12.6 µM (active), the Potency ([3]; parasite line B) was 10 µM (active) and the Potency [4] was 10 µM (active). For the same molecule, the Potency [5] was 12.6 µM (active) and the Potency [6] was 10 µM (active).
For `Nc1ccn([C@@H]2O[C@H](CO)[C@@H](O)C2O)c(=O)n1` (some centres undefined), the z-score [2, 9] was 0.798, the z-score [2, 10] was 0.809 and the z-score [2, 11] was 0.948. For the same molecule, the activity, negative = inhibition ([3]; parasite line A) was 12.2% (inactive), the activity, negative = inhibition ([3]; parasite line B) was 0.749% (inactive) and the Potency [4] was “inactive”. For the same molecule, the Potency [5] was “inactive”, the Potency [6] was “inactive” and the Potency [7] was “inactive”. The Potency [1] was “inactive”.
For `C[C@]12CCC(=O)C=C1CC[C@@H]1[C@H]2[C@@H](O)C[C@@]2(C)[C@H]1CC[C@]2(O)C(=O)CO`, the activity, negative = inhibition ([3]; parasite line A) was 9.9% (inactive), the activity, negative = inhibition ([3]; parasite line B) was 19.1% (inactive) and the Potency [4] was “inactive”. For the same molecule, the Potency [5] was “inactive”, the Potency [6] was “inactive” and the Potency [7] was “inactive”. For the same molecule, the Potency [1] was “inactive”.
With `COc1c(O)cc2c(c1O)[C@@H]1O[C@H](CO)[C@@H](O)[C@H](O)[C@H]1OC2=O` the z-score [2, 9] was 0.427, the z-score [2, 10] was 0.313 and the z-score [2, 11] was -0.262.
Molecule `O=c1oc2cc(O)ccc2s1` has a z-score [2, 9] of 0.879, a z-score [2, 10] of 0.455 and a z-score [2, 11] of 1.32. For the same molecule, the activity, negative = inhibition ([3]; parasite line A) was -2.41% (inactive), the activity, negative = inhibition ([3]; parasite line B) was -10.3% (inactive) and the Potency [4] was “inactive”. For the same molecule, the Potency [6] was “inactive”, the Potency [7] was “inactive” and the Potency [1] was “inactive”.
For `CN(c1nccc(=O)[nH]1)C1CCN(c2nc3ccccc3n2Cc2ccc(F)cc2)CC1`, the activity, negative = inhibition ([3]; parasite line A) was -22.1% (inactive), the activity, negative = inhibition ([3]; parasite line B) was -10.5% (inactive) and the Potency [4] was “inactive”. For the same molecule, the Potency [5] was 11.2 µM (active) and the Potency [1] was “inactive”.
In the case of `CCOC(=O)c1c(C)n(C)c2ccc(O)cc12`, the activity, negative = inhibition ([3]; parasite line A) is reported as 15.4% (inactive), the activity, negative = inhibition ([3]; parasite line B) is reported as 20.5% (inactive) and the Potency [4] is reported as “inactive”. For the same molecule, the Potency [5] was “inactive”, the Potency [6] was “inactive” and the Potency [7] was “inactive”. For the same molecule, the Potency [1] was “inactive”.
For `N[C@@H](Cc1cc(I)c(Oc2cc(I)c(O)c(I)c2)c(I)c1)C(=O)O`, the z-score [2, 9] was 0.737, the z-score [2, 10] was 0.682 and the z-score [2, 11] was 0.762. The activity, negative = inhibition ([3]; parasite line A) was -3.11% (inactive), the activity, negative = inhibition ([3]; parasite line B) was -2.18% (inactive) and the Potency [4] was “inactive”. For the same molecule, the Potency [5] was “inactive”, the Potency [6] was “inactive” and the Potency [7] was “inactive”. The Potency [1] was “inactive”.
In the case of `C=CCc1cc(OC)c(O)c(C(=O)NCCO)c1`, the z-score [2, 9] is reported as 0.957, the z-score [2, 10] is reported as 0.641 and the z-score [2, 11] is reported as 1.25. For the same molecule, the activity, negative = inhibition ([3]; parasite line A) was 6.75% (inactive), the activity, negative = inhibition ([3]; parasite line B) was 10.3% (inactive) and the Potency [4] was “inactive”. The Potency [5] was “inactive”, the Potency [6] was “inactive” and the Potency [7] was “inactive”. The Potency [1] was “inactive”.
For `CN(C)CCc1c[nH]c2ccc(Cn3cncn3)cc12`, the z-score [2, 9] was 0.0634, the z-score [2, 10] was 0.723 and the z-score [2, 11] was 0.764. The activity, negative = inhibition ([3]; parasite line A) was 15.9% (inactive), the activity, negative = inhibition ([3]; parasite line B) was -0.428% (inactive) and the Potency [4] was “inactive”. For the same molecule, the Potency [5] was “inactive”, the Potency [6] was “inactive” and the Potency [7] was “inactive”. For the same molecule, the Potency [1] was “inactive”.
For `CC(C)c1ccc2oc3nc(N)c(C(=O)O)cc3c(=O)c2c1`, the z-score [2, 9] was 0.102, the z-score [2, 10] was 0.464 and the z-score [2, 11] was 0.404. For the same molecule, the activity, negative = inhibition ([3]; parasite line A) was -29.9% (inactive), the activity, negative = inhibition ([3]; parasite line B) was -11.5% (inactive) and the Potency [4] was “inactive”. The Potency [1] was “inactive”.
With `Cc1cccc(C)c1OCC(=O)N[C@@H](Cc1ccccc1)[C@@H](O)C[C@H](Cc1ccccc1)NC(=O)[C@H](C(C)C)N1CCCNC1=O` the Potency ([3]; parasite line A) was 8.91 µM (active), the Potency ([3]; parasite line B) was 5.01 µM (active) and the Potency [4] was 7.08 µM (active). For the same molecule, the Potency [5] was 0.794 µM (active), the Potency [6] was 3.55 µM (active) and the Potency [7] was 1.41 µM (active). For the same molecule, the Potency [1] was 3.98 µM (active).
With `Cc1nc(-c2ccc(OCC(C)C)c(C#N)c2)sc1C(=O)O` the z-score [2, 9] was 1.16, the z-score [2, 10] was 0.952 and the z-score [2, 11] was 0.581.
With `O=C1CCc2ccc(OCCCCN3CCN(c4cccc(Cl)c4Cl)CC3)cc2N1` the Z-AUC [8] was -1.31 (inactive), the Z-AUC ([8]; measured here: PEO1 parental Z-AUC) was -0.72 and the Z-AUC ([8]; measured here: PEO4 Z-AUC) was -1.21. The Potency [5] was 12.6 µM (active).
`O=C(O)c1cccnc1Nc1cccc(C(F)(F)F)c1` showed a z-score [2, 9] of 0.327, a z-score [2, 10] of 0.739 and a z-score [2, 11] of 0.463. The activity, negative = inhibition ([3]; parasite line A) was 8.39% (inactive), the activity, negative = inhibition ([3]; parasite line B) was 13.5% (inactive) and the Potency [4] was “inactive”. The Potency [5] was “inactive”, the Potency [6] was “inactive” and the Potency [7] was “inactive”. The Potency [1] was “inactive”.
`COC(=O)N[C@H](C(=O)N[C@@H](Cc1ccccc1)[C@@H](O)CN(Cc1ccc(-c2ccccn2)cc1)NC(=O)[C@@H](NC(=O)OC)C(C)(C)C)C(C)(C)C` gave a z-score [2, 9] of 0.351, a z-score [2, 10] of -0.0676 and a z-score [2, 11] of 2.98.
